Data reported in PubChem BioAssay (NCI).
Compounds without any hit were thinned out: in the full panel of roughly 79,000, 15% have a hit. Values without a mark were called inactive. Calls of active or inactive are those of the source. No stated cut-off is given here; in the data, active means growth inhibition above about 70%; inactive means the rest.

Assay: NCI Yeast Anticancer Drug Screen. Data for the bub3 strain (AID 167)
Conditions: S. cerevisiae bub3 mutant strain, stronger effect = higher value
Experimental: Growth inhibition of yeast strains with defined genetic alterations is measured as a screen for potential anti-cancer activity. Selected strains with alterations in DNA damage repair or cell cycle control were exposed to compounds and growth inhibition was measured relative to vehicle treated controls. The strain used in this assay is bub3

[1] = at 5.0 µM (retest, dose inferred, filed as 0.5)
[2] = at 50.0 µM (retest, dose inferred, filed as 5.0)

Row | Structure (SMILES) | growth inhibition [1] [%] | growth inhibition [2] | growth inhibition (at 50.0 µM)
1 | c1csc(CNCc2cccs2)c1 | -1 | -5% | 1.3%
2 | O=C(Nc1c(Cl)cc([N+](=O)[O-])cc1Cl)/C(=N\Nc1cccc(Cl)c1)c1c(O)c2ccccc2oc1=O | 5 | 5% | 31%
3 | CO/N=C/c1ccc([N+](=O)[O-])s1 | -61 | 76% (active) | 29.7%
4 | O=[N+]([O-])/C(Cl)=C/C(=C1/Nc2ccccc2O1)[N+](=O)[O-] | -15 | 53% | 71.2% (active)
5 | O=C(Nc1ccccc1Cl)c1ccc(Cl)c(Cl)c1 | 1 | -3% | 2.2%
6 | O=C1CC(O)CC(=O)C1=C(O)CCCCCCCCCCc1ccccc1 (configuration not stated) | 30 | 54% | 85.7% (active)
7 | N/C(=N\N=C/c1ccc(O)c(O)c1O)NO | -4 | -3% | 4.2%
8 | Brc1ccc(C2c3ccccc3-c3ccccc32)cc1 | 2 | 98% (active) | 95.8% (active)
9 | CN(C)CCCN1c2ccc3ccccc3c2Sc2cccc(Cl)c21 | 17 | 99% (active) | 8.95%
10 | CC(C)NC(=O)OCc1c(CO)c2c(n1C)-c1ccccc1CC2 | -3 | 96% (active) | 98.3% (active)
11 | CCOc1ccc2c(c1)[n+]([O-])c(-c1ccccc1)c(N)[n+]2[O-] | 69 | 99% (active) | 99.1% (active)
12 | CSC(SC)C(SC)SC | 0 | 99% (active) | -2.35%
13 | CC(=O)Oc1ccc(-c2ccccc2)cc1Br | 10 | 98% (active) | 94.2% (active)
14 | Nc1ccc(S(=O)(=O)N2CCCc3ccccc32)cc1 | 3 | 28% | 82% (active)
